Reference: PubChem BioAssay AID720580 (National Center for Advancing Translational Sciences (NCATS), 2013)
Where “and” joins values, the source holds several entries; their conditions need not be identical. Identical values can stand only once. About 1,500 (0.45%) of roughly 330,000 compounds were called active. Another 6% or so got no clear call; they are omitted. Calls follow the shape of the full dose curve; tested in A549 cells. The entries come from a sample that favours actives as a whole. Where a call stands in place of a potency, no number is given. Some structures have more than one record in an assay (separate samples or runs), and their calls can disagree.

assay: qHTS for Stage-Specific Inhibitors of Vaccinia Orthopoxvirus: Venus Reporter Primary qHTS; settings: Vaccinia virus Venus reporter expression, fluorescence; series mostly up to 36.5 µM; also: nearly all actives have a fitted effect of over 30% in size
Potency is read from the fitted curve at half-maximal effect.

Row | Structure (SMILES) | Potency
1 | CCc1nc2c(OCc3ccc(C(=O)OC)cc3)cccn2c1N(C)C(=O)C(C)C | inactive
2 | Nc1ncn(C2OC(CO)C(O)C2O)c(=O)n1 (stereo unspecified) | 10 µM (active)
3 | CCC(C(=O)NCc1ccccc1)n1c(Cc2cc(F)cc(F)c2)nc2ccccc21 (stereo unspecified) | inactive
4 | CCC(C)N1C(=O)S/C(=C/c2ccc(Sc3nc4ccccc4[nH]3)o2)C1=O (stereo unspecified) | 11.2 µM (active)
5 | NC(c1csc(NC(=O)Nc2cccc(C(F)(F)F)c2)n1)C1CCCCC1 (stereo unspecified) | 10 µM (active)
6 | O=C(Nc1ccc2c(c1)OCCO2)C(C1CC1)N1CCC(Cc2ccccc2)CC1 (stereo unspecified) | inactive
7 | COc1ccc(-c2coc3c(C(=O)NC(C)C)cccc23)c(C)c1 | inactive
8 | COc1ccc(S(=O)(=O)NCCc2c[nH]c3ccccc23)cc1OC | inactive
9 | CSc1nc(-c2ccccc2)nc(C(Cl)Cl)n1 | 10 µM (active)
10 | S=C(NCc1cccnc1)Nc1ccc(Cl)cc1Cl | inactive
11 | Cc1cc(/C=C2/SC(=O)N(CC(=O)N3CCCC3)C2=O)ccc1N1CCOCC1 | inactive
12 | CC(=O)N1Cc2cc(C(=O)NCc3cccc(F)c3)nc(-c3cccc(C4=CCCC4)c3)c2[C@H]1CCO | inactive
13 | COc1ccccc1Cc1c(-c2ccc(Cl)cc2)nc2c3ccccc3ccn12 | inactive
14 | O=C(c1ccc(C(F)(F)F)cc1)N1CCC(=O)N([C@H](COCc2ccccc2)Cc2ccccc2)CC1 | inactive
15 | CCCCn1c(N)c(N(CCOC)C(=O)c2cccc(OCc3ccccc3)c2)c(=O)[nH]c1=O | inactive
16 | COc1ccc(Cc2nnc(N/N=C/c3ccccc3O)[nH]c2=O)cc1OC | 1.26 µM (active)
17 | CCCCn1nnnc1C(c1cccc(OC)c1OC)N1CCN(C/C=C/c2ccccc2)CC1 (stereo unspecified) | inactive
18 | CN(C)c1ccc(/C=C/C=C/c2ccnc3ccccc23)cc1 | inactive
19 | CCC(CC)C(=O)N1CCc2cc(OC)c(OC)cc2C1COc1ccc(F)cc1 (stereo unspecified) | inactive
20 | c1ccc2c(c1)[I+]c1ccccc1-2 | inactive and 10 µM (active)
21 | Cc1cnc(CNc2nc(-c3cccnc3)nc3ccccc23)cn1 | inactive
22 | CCOc1cc(C=NNC(=O)CCCC(=O)NN=Cc2ccc(O)c(OCC)c2)ccc1O | inactive

Row | Structure (SMILES) | Potency
23 | COc1cc(C#Cc2ccc3cc(CCCO)oc(=O)c3c2)cc(OC)c1 | inactive
24 | COc1cc2nc(N3CCCN(C)CC3)nc(NC3CC3)c2cc1OC | inactive
25 | Cc1cccc(-n2c(C)cc(/C=N/NC(N)=S)c2C)c1 | inactive
26 | CCc1ccc(-c2nn(-c3ccccc3)cc2CSC(=N)N)cc1 | 11.2 µM (active)
27 | CC(=O)c1ccc(Nc2nc(C(N)c3ccccc3)cs2)cc1 (stereo unspecified) | inactive
28 | CCCCCCCCCCOC(=O)Cn1c(COc2cccc(OC)c2)[n+](C)c2ccccc21 | 11.2 µM (active)
29 | CCOC(=O)c1ccn(S(=O)(=O)c2ccc(C)cc2)c1-c1ccccc1 | inactive
30 | CC(C)C[C@H](CO)Nc1nc(N(C)c2cccc(Cl)c2)c2ncn(C(C)C)c2n1 | inactive
31 | CC(=CCOc1ccc2ccc(=O)oc2c1)C1=CC(=O)C(C)(C)O1 | 3.55 µM (active)
32 | COc1ccc(C(=O)c2c3ccc([N+](=O)[O-])cc3[n+]([O-])n2CCCN)cc1 | 10 µM (active)
33 | CCOC(=O)[C@]12CCC=C1N(Cc1cccc3ccccc13)C(=O)[C@H](CC(=O)NCc1cccc(C(F)(F)F)c1)C2 | inactive
34 | COC(=O)[C@]12CCCCC=C1N(Cc1ccco1)C(=O)[C@H](CC(=O)NCC1CCCCC1)C2 | inactive
35 | CCCc1c(-c2ccccc2F)ncn1Cc1ccccc1OC | inactive
36 | Cc1ccc(CCC(=O)Nc2ncc(Cc3cc(Cl)ccc3Cl)s2)o1 | 4.47 µM (active)
37 | COc1cc(C=C(OC(C)=O)c2ccc3c(c2)OCO3)cc(OC)c1OC | inactive
38 | COc1ccc(CN(Cc2ccccc2)C(=O)c2ccc(O)cc2)cc1COc1ccc(NC(C)=O)cc1 | inactive
39 | CC(C)C1C(=O)N(Cc2cn(CCC3OCCO3)nn2)CCS(=O)(=O)N1Cc1ccc(-c2ccccc2C(F)(F)F)cc1 (stereo unspecified) | inactive
40 | CCC(C)CN1C(=O)CSCC1(C)C(=O)NCc1ccccc1 (stereo unspecified) | inactive
41 | COc1cc(NC(=O)c2[nH]cnc2C(N)=O)cc(C(=O)Nc2cccc(C(F)(F)F)c2)c1 | 10 µM (active)
42 | Cc1c(Cl)c([N+](=O)[O-])nn1CCCC(=O)Nc1cc(Cl)ccc1Cl | inactive
43 | CCOC(=O)[C@]12CCCC=C1N(Cc1ccc3c(c1)OCO3)C(=O)[C@H](CC(=O)N1CCN(C(=O)c3ccco3)CC1)C2 | inactive
44 | CCCC[C@@H]1CN=C(N)N1CCc1cc(C(F)(F)F)cc(C(F)(F)F)c1 | 10 µM (active)

Row | Structure (SMILES) | Potency
45 | Cc1ccccc1-c1ccc(Nc2ccc(C(=O)N3CCOCC3)cc2)nn1 | inactive
46 | O=S1(=O)CC(N2CCN(Cc3ccccc3F)CC2)CN1Cc1cn(Cc2cccc(C(F)(F)F)c2)nn1 (stereo unspecified) | inactive
47 | SCc1nc2ccc(Cl)cc2[nH]1 | inactive
48 | CC(C)C[C@H](NC(=O)Nc1cccc(C(F)(F)F)c1)C(=O)O | inactive
49 | COc1ccc(Cc2nnc(SCC(=O)c3cccc([N+](=O)[O-])c3)n2C)cc1 | inactive
50 | CCC(c1nc2ccccc2[nH]1)n1c(=O)c(-c2cccs2)nc2ccccc21 (stereo unspecified) | inactive
51 | COc1ccc(NC(=O)CN(C)CC(=O)Nc2cccc(C(F)(F)F)c2)cc1 | inactive
52 | CN(Cc1ccccc1F)c1cc2c(c3c1ccn3C)C1CCC2O1 (stereo unspecified) | inactive
53 | COc1ccc(-c2nc(=N)sn2-c2ccccc2)cc1 | inactive
54 | COC(=O)[C@@]12C[C@@H](CC(=O)N3CCCCC3)C(=O)N(Cc3ccc4c(c3)OCO4)C1=CCC(C)(C)C2 | inactive
55 | CC1=C(C(=O)Nc2ccccc2)S(=O)(=O)CCO1 | 0.794 µM (active)
56 | Cc1c(Cl)c([N+](=O)[O-])nn1Cc1ccc(C(=O)N/N=C\c2cc(Cl)ccc2O)o1 | 5.62 µM (active)
57 | CCCC[C@@H]1CN=C(N)N1CCCC | inactive
58 | COc1ccc(C(C)(O)c2nc(-c3ccc(C)c(C)c3)cs2)cc1 (stereo unspecified) | inactive
59 | COc1ccc(/C=C/c2ccnc3ccccc23)cc1OC | inactive
60 | C[C@@]12CCC3C(CC[C@@H]4CC(O)CC[C@@]34C)C1CCC2O (stereo partly specified) | inactive
61 | Cc1ccc(-c2nc(=N)sn2Cc2ccccc2)cc1 | inactive
62 | NC(=S)N/N=C/c1coc2cc(Cl)ccc2c1=O | inactive
63 | c1cncc(CNCCc2c[nH]c3ccccc23)c1 | inactive
64 | CCOc1cc(N2CCOCC2)c(OCC)cc1NC(=O)COc1cccc2cccnc12 | 12.6 µM (active)
65 | CO[C@H]1O[C@@H]2O[C@@]3(C)CC[C@@H]4[C@@H](C)CC[C@@H]([C@H]1C)[C@@]24OO3 | inactive
66 | Brc1ccc2ncnc(NCc3cccnc3)c2c1 | inactive
